# Measured values reported in PubChem BioAssay AID652217 (Sanford-Burnham Center for Chemical Genomics, 2013).
# In all, about 1,800 compounds went through this assay and about 240 (13%) were called active. Only a selection was taken, and actives are over-represented in it overall. A number with no mark means an inactive call. Cut-off read from the data, not from the text of the source: active = inhibition above about 40%; inactive = the rest.
# Molecular target: NEDD8-conjugating enzyme Ubc12 (Homo sapiens) + NEDD8-activating enzyme E1 regulatory subunit (Homo sapiens) (UniProt P61081+Q13564)
# Sequence (P61081 whole entry, looked up): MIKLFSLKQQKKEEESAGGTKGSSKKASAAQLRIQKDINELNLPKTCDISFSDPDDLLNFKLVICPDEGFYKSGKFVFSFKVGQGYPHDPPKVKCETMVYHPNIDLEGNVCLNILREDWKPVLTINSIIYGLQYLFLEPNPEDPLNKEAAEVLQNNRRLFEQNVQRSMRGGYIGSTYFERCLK
# Sequence (Q13564 whole entry, looked up): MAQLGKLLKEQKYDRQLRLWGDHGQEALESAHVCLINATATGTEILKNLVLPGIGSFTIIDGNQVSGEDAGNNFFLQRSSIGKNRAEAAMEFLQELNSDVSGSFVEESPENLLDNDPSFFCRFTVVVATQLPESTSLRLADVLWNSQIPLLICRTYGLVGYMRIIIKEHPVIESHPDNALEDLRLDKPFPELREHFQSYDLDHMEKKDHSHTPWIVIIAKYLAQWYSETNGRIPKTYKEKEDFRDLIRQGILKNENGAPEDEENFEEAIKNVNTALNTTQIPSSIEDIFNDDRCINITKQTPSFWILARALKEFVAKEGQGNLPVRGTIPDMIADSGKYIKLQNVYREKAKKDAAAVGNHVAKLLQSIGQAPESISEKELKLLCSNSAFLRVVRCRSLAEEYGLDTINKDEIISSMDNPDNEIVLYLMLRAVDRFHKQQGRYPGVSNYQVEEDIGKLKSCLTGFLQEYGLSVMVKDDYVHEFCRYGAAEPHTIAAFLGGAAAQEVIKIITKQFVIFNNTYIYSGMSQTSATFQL
# Test: blockade of NEDD8 conjugation to cullin – biochemical, TR-FRET, single concentration, confirmation (AID 652217);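 note: neddylation substrate is the cullin 1 ring ligase complex with SKP2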
# Conditions: TR-FRET cullin neddylation biochemical assay; at 25 µM; hits give high values
row,Structure (SMILES),inhibition
1,CCCCC(=O)N/N=C/c1c(O)n(CCC2=CCCCC2)c(=O)[nH]c1=O,2.57%
2,CCN1c2nc3c(C)cccn3c(=O)c2CC2(C(=O)N(C)C(=O)N(C)C2=O)C1C (centres undefined),9.81%
3,CCC(C)n1c(O)c(/C=N/Nc2nc3c(c(=O)n(C)c(=O)n3C)n2C)c(=O)[nH]c1=S (centres undefined),-31.5%
4,CC(=CCOc1ccc2ccc(=O)oc2c1)C1=CC(=O)C(C)(C)O1,44.2% (active)
